Screening results from PubChem BioAssay.
NALP1 inh = inhibitors of NALP1 inflammasome in yeast; S. cerevisiae NALP1/ASC/caspase-1 growth, X-gal OD620, 72 h; inhibition, % at 10 µM; hit rate 0.61% among 280,000; AID 2071; in the data active means inhibition mostly above about 24%, no sharp cut-off; inactive means mostly below about 32%
tim10-1 inh = tim10-1 yeast growth inhibition; S. cerevisiae tim10-1 ts strain growth, BacTiter-Glo, 24 h; inhibition, % at 20 µM; hit rate 2.2% among 330,000; AID 463190;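 active means inhibition of at least 40%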;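 further: mutant grown at 25 °C; 0% = DMSO wells with yeast and 100% = wells holding no yeast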
tim23-1 inh = tim23-1 yeast growth inhibition | AID 463212 | S. cerevisiae tim23-1 growth, BacTiter-Glo luminescence, 24 h | inhibition, % at 20 µM | hit rate 1.3% among 330,000;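 active means growth inhibition of the mutant yeast at or above 50%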;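 further: temperature-sensitive mutant grown at 25 °C; plate controls were DMSO-treated mutant yeast for no effect and medium wells lacking yeast for full effect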
TIM10 inh = growth inhibitors of TIM10 yeast strain | inhibition, % at 10 µM | AID 463195 | S. cerevisiae TIM10 strain growth, BacTiter-Glo luminescence, 24 h | hit rate 1.4% among 330,000;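 active means inhibition of 40% or more at the single tested concentration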;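 further: wild-type TIM10 isogenic control strain grown at permissive 25 °C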
PfHsp90 yeast 2 = reduces growth (ATP signal) of yeast expressing P. falciparum Hsp90; S. cerevisiae expressing PfHsp90, BacTiter-Glo ATP, 48 h; yeast lacking PDR1 and PDR3 efflux regulators; inhibition, % at 9.4 µM; hit rate 0.32% among 310,000;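 active means every replicate shows inhibition above about 80%, whatever the replicate mean, limit read from the data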;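 further: 0% = DMSO neutral controls and 100% = 20 µM radicicol positive controls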
NALP3 yeast inh = inhibitors of NALP3 inflammasome in yeast | AID 2825 | hit rate 0.39% among 330,000 | Yeast reconstituted NLRP3/ASC/caspase-1, beta-gal luminescence, 24 h | inhibition, % at 10 µM;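 active means inhibition of 50% or more; inactive means inhibition below 50%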;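 further: plate controls were induced DMSO wells for no effect and uninduced yeast grown without galactose for full effect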
NALP3 confirm = NALP3 inhibition confirmation in yeast. shares compounds with NALP3 yeast inh. yeast expressing human NALP3, luminescence. inhibition, % at 10 µM. hit rate 81% among 1,300. AID 435006; in the data active means inhibition above about 48%
Casp1-ASC yeast = caspase-1-ASC yeast counter-screen hit; yeast expressing Caspase-1-ASC, luminescence counter screen; inhibition, % at 10 µM; hit rate 66% among 1,000; shares compounds with NALP3 yeast inh; AID 488784
NALP3 retest = yeast NALP3 inhibition, confirmed on retest; yeast expressing human NALP3, luminescence read-out; hit rate 53% among 1,000; inhibition, % at 10 µM; shares compounds with NALP3 yeast inh
tim10-1 confirm = confirmation of tim10-1 mutant yeast growth inhibitors; shares compounds with tim10-1 inh; S. cerevisiae tim10-1 ts strain growth, BacTiter-Glo, 24 h; inhibition, % at 20 µM; hit rate 56% among 7,400; AID 463213;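 active means inhibition of yeast growth at or above a set limit in either of two repeat tests at 20 µM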;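 further: tim10-1 mutant grown at permissive 25 °C to find synthetic lethal compounds; 0% = DMSO yeast wells and 100% = medium wells without yeast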
TIM10 conf = confirmation of TIM10 yeast growth inhibitors. shares compounds with TIM10 inh. S. cerevisiae tim10 strain growth, BacTiter-Glo luminescence, 24 h. AID 463215. inhibition, % at 10 µM. hit rate 63% among 4,600;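 active means inhibition of yeast growth at or above a set limit in either of two replicates at 10 µM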;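 further: this counterscreen used the strain with wild-type TIM10; 0% = yeast with DMSO and 100% = medium wells lacking yeast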
tim23-1 conf = confirmation of tim23-1 mutant yeast growth inhibitors; hit rate 83% among 4,400; inhibition, % at 20 µM; S. cerevisiae tim23-1 growth, BacTiter-Glo luminescence, 24 h; shares compounds with tim23-1 inh; AID 463218;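 active means inhibition above about 39% in either of two replicate wells at 20 µM, limit read from the data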;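 further: temperature-sensitive tim23-1 mutant grown at 25 °C; 0% = DMSO wells with yeast and 100% = medium wells without yeast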
* marks the source's active call; other numbers are inactive results; · = no result given. The list is not random: actives were taken first. Their share in the collection is about 4.2%. Unless noted, no stated cut-off is given here; in the data, active means inhibition above about 50%; inactive means the rest.

SMILES	NALP1 inh	tim10-1 inh	tim23-1 inh	TIM10 inh	PfHsp90 yeast 2	NALP3 yeast inh	tim10-1 confirm	others
O=[N+]([O-])c1ccc2[nH]c3c(c2c1)CCCC3	24.4	64.8*	66.3*	39.9	11.3	15.1	57.0*	tim23-1 conf=66.5*
Oc1c(N=Nc2ccccn2)ccc2ccccc12	7.9	72.1*	52.8*	41.5*	·	19.6	53.2*	TIM10 conf=46.0*;tim23-1 conf=75.6*
Cc1nnc(Nc2ccc(F)cc2)c2ccccc12	11.2	11.7	5.8	10.0	-26.7	14.2	·
CN(CC(=O)Nc1ccc(S(=O)(=O)N2CCCC2)cc1)CC(=O)Nc1ccc(F)c(F)c1F	20.9	2.0	13.2	-3.3	7.0	22.0	·
CC(=O)c1cccc2c(O)c(C3=Nc4ccccc4C3=O)[nH]c12	12.3	72.7*	88.3*	63.2*	-25.1	8.9	56.8*	TIM10 conf=-27.5;tim23-1 conf=89.6*
Cc1cccc(C)c1NC(=O)c1ccc([N+](=O)[O-])s1	24.0	66.1*	-82.6	58.9*	-33.1	-10.9	54.2*	TIM10 conf=52.8*
N#C/C(=C\c1ccc(Cl)cc1)c1nc2ccccc2o1	15.4	51.1*	75.8*	31.1	-99.7	19.9	49.2*	tim23-1 conf=75.3*
CC12CCC(=O)N1C(C(=O)Nc1ccc(Br)cc1Cl)CS2 (stereo not given)	16.0	12.4	22.9	6.4	5.7	5.7	·
CN(C(=O)c1ccc(NC(=O)Cc2cccc(NC(=O)C3CCCN(C(=O)C4CC4)C3)c2)cc1)C1CC1 (stereo not given)	·	·	·	·	-6.2	·	·
Cc1cc(N2CCN(c3nc(-c4ccccc4)cs3)CC2)c2ccccc2n1	21.2	51.4*	63.4*	15.3	24.3	-0.8	42.0*	tim23-1 conf=52.0*
C=CCn1c(=O)c2ccccc2n2c(SCc3c(C(=O)OCC)oc4ccccc34)nnc12	-1.1	40.8*	35.1	41.9*	24.9	4.2	38.2*	TIM10 conf=17.2
O=C(NNc1ncccc1Cl)c1c(Cl)cccc1Cl	-14.8	17.1	2.5	-25.4	14.3	5.4	·
COc1ccc(OC)c(-c2cc(C(=O)Nc3c(C)nn(Cc4ccccc4)c3C)no2)c1	-7.0	41.1*	15.6	25.3	3.5	8.7	10.1
COc1ccc(O)c(C(=O)/C=C/c2cc3ccccc3o2)c1	·	56.8*	38.7	48.0*	1.2	16.7	36.8*	TIM10 conf=-11.2
COC(=O)C1=CN(C(C)c2ccccc2)C=C(C(=O)OC)C1c1cc(OC)c(OC)c(OC)c1 (stereo not given)	7.0	43.1*	43.7	17.1	-20.5	10.2	21.3
Cc1nn(-c2ccccc2)c(Cl)c1/C=C1\C(=O)N(C)C(=S)N1C	23.2	20.5	4.7	-5.8	37.1	12.9	·
Cc1ccc(Cl)cc1NC(=O)C(=O)N/N=C/c1ccc2c(c1)OCO2	6.7	26.8	0.7	3.8	-4.5	-5.9	·
O=Cc1ccc(O)c2ncccc12	82.2*	43.7*	70.5*	54.4*	123.8*	35.5	8.1	TIM10 conf=75.1*;tim23-1 conf=72.0*
Cc1ccccc1NC(=S)c1ccc2ccccc2n1	15.5	42.6*	43.7	40.1*	-9.2	30.1	20.2	TIM10 conf=37.2*
Cc1nn(C(C)C(=O)NCc2cccs2)c(C)c1[N+](=O)[O-] (stereo not given)	-5.6	15.0	-0.4	0.0	-11.3	5.8	·
O=c1nc2n(c3ncccc13)CCCCC2	-8.7	-14.7	13.9	-0.7	·	-17.9	·
Cc1occc1-c1nnc(-c2cc([N+](=O)[O-])cc([N+](=O)[O-])c2)o1	5.3	73.4*	82.6*	56.0*	106.4*	27.5	68.8*	TIM10 conf=52.0*;tim23-1 conf=69.3*
Clc1cccc(Cl)c1Cn1cnc2c(N3CCCCCC3)ncnc21	-6.2	44.0*	50.1*	41.1*	-2.4	7.0	29.3	TIM10 conf=27.6*;tim23-1 conf=47.2*
N/C(Cc1ccc(Cl)cc1Cl)=N\OC(=O)c1ccc(Br)o1	·	6.7	80.3*	86.3*	97.6*	-0.8	·	TIM10 conf=86.5*;tim23-1 conf=48.4*
COc1cccc(CNC(=O)C(C(=O)NCc2cccc(OC)c2)c2ncc(C(F)(F)F)cc2Cl)c1	-6.2	-8.4	-10.3	-14.0	-11.6	13.2	·
SMILES	NALP1 inh	tim10-1 inh	tim23-1 inh	TIM10 inh	PfHsp90 yeast 2	NALP3 yeast inh	tim10-1 confirm	others
COc1ccc(CC(=O)Nc2cccc(S(=O)(=O)N3CCOCC3)c2)cc1OC	·	1.4	5.3	10.0	10.8	11.6	·
O=C(Nc1nsc(-c2ccccc2)n1)c1cccs1	·	33.3	68.3*	33.7	13.0	54.4*	·	NALP3 confirm=64.7*;Casp1-ASC yeast=39.9;NALP3 retest=48.8;tim23-1 conf=52.7*
COc1cc(N=c2ssnc2Cl)cc(OC)c1	-2.9	55.3*	76.1*	32.6	-49.7	16.1	58.1*	tim23-1 conf=79.4*
Cc1nnc(Nc2ccccn2)c2ccccc12	5.1	66.3*	46.4	84.7*	-20.1	32.4	70.5*	TIM10 conf=82.6*
Cc1ccc(-c2noc(CN3CCCCC3)n2)cc1	21.7	18.0	9.1	-14.6	-19.7	23.1	·
CCC1CCC/C1=N\NC(=O)c1ccoc1C (stereo not given)	12.1	-12.4	-4.3	-0.3	-2.2	6.9	·
Cc1ccc(S(=O)(=O)N2C/C=C\CN(S(=O)(=O)c3ccccc3Br)CC2)cc1	·	25.2	49.0	8.7	2.6	·	·
CCC1NC(=O)c2ccccc2N1c1cccc(Cl)c1 (stereo not given)	·	3.1	28.0	-13.8	-13.1	15.4	·
N#CC1(Nc2ccccc2)C(=O)Nc2ccccc21 (stereo not given)	4.2	11.8	19.2	-7.4	5.7	17.9	·
CCCCOC(=O)n1c(SCC(=O)N(CC)CC)nc2ccccc21	0.9	26.3	33.8	25.1	-3.4	36.1	·
CCN1/C(=C/c2ccc3cccc(C)c3[n+]2CC)Sc2ccccc21	33.7*	63.6*	68.1*	76.8*	-15.4	6.3	73.7*	TIM10 conf=79.3*;tim23-1 conf=72.3*
CNC(=O)/C(C#N)=C/c1cccc(Oc2ccccc2)c1	·	86.5*	91.4*	78.2*	25.3	24.9	90.5*	TIM10 conf=78.2*;tim23-1 conf=79.7*
O=c1c2ccc(Cl)cc2nc(-c2ccc([N+](=O)[O-])cc2)n1O	-14.4	33.4	54.6*	63.0*	17.9	57.4*	·	NALP3 confirm=81.4*;Casp1-ASC yeast=62.2*;NALP3 retest=53.8*;TIM10 conf=44.6*;tim23-1 conf=62.8*
O=C(N1CCC(n2nc(-c3ccccc3)oc2=O)CC1)C1(c2ccc(Cl)cc2)CC1	-9.0	53.3*	43.0	25.7	-18.2	21.8	1.7
Fc1ccc(N/N=C/c2ccncc2)c(F)c1	26.0	-10.9	17.1	8.2	-2.9	18.9	·
